According to the supplement of paper PMC10849652:
Of roughly 7,900 targets only a part is listed; those with a hit were picked by preference. About 0.6% of all pairs of compound and target were hits. A number with no mark means an inactive call.

Experiments:
Experiment in all cases: log2 fold change, soluble protein after heating vs DMSO (PISA); higher = thermal stabilisation; K562 cells, 10 uM, 30 min; active = over 0.2 and 3.5 SD of the protein, either way, in both replicates (recomputed)
saracatinib = compound: CN1CCN(CCOc2cc(OC3CCOCC3)c3c(Nc4c(Cl)ccc5c4OCO5)ncnc3c2)CC1 [saracatinib]
In short: (§1)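 K562 cells (2×10^6 cells/mL) were treated with 10 μM compound for 30 min, and aliquots were heated for 3 min over 48°C-58°C. Pooled aliquots were extracted in PBS with 0.5% NP-40 at 4°C, and the supernatant after 21,000xg for 90 min was measured by TMTpro 16plex LC-MS/MS with channel sums equalised. Reported thermal stability, relative to control samples and from duplicates, is a log2 fold change.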

sotrastaurin = compound: CN1CCN(c2nc(C3=C(c4c[nH]c5ccccc45)C(=O)NC3=O)c3ccccc3n2)CC1 [sotrastaurin]
In short: as §1

alvocidib = compound: CN1CC[C@H](c2c(O)cc(O)c3c(=O)cc(-c4ccccc4Cl)oc23)[C@H](O)C1 [alvocidib]
In short: as §1

Tubastatin A = compound: CN1CCc2c(c3ccccc3n2Cc2ccc(C(=O)NO)cc2)C1 [Tubastatin A]
In short: as §1

[1] = compound: CNC(=O)C1=CC=CC=C1NC2=NC(=NC=C2Cl)NC3=C(C=C(C=C3)N4CCOCC4)OC
In short: as §1

defactinib = compound: CNC(=O)c1ccc(Nc2ncc(C(F)(F)F)c(NCc3nccnc3N(C)S(C)(=O)=O)n2)cc1 [defactinib]
In short: as §1

rucaparib = compound: CNCc1ccc(-c2[nH]c3cc(F)cc4c3c2CCNC4=O)cc1 [rucaparib]
In short: as §1

[2] = compound: CNc1nc(-c2ccc3c(N)n[nH]c3c2)cc(N2C[C@@H](C(=O)NC3CCCCC3)CC[C@H]2C)n1
In short: as §1

encorafenib = compound: COC(=O)N[C@@H](C)CNc1nccc(-c2cn(C(C)C)nc2-c2cc(Cl)cc(NS(C)(=O)=O)c2F)n1 [encorafenib]
In short: as §1

[3] = compound: COC(=O)[C@H](CCSC)NC(=O)C1=C(C=C(C=C1)NC[C@H](CS)N)C2=CC=CC=C2
In short: as §1

Chain of UniProt P49366 (P49366 whole entry, looked up): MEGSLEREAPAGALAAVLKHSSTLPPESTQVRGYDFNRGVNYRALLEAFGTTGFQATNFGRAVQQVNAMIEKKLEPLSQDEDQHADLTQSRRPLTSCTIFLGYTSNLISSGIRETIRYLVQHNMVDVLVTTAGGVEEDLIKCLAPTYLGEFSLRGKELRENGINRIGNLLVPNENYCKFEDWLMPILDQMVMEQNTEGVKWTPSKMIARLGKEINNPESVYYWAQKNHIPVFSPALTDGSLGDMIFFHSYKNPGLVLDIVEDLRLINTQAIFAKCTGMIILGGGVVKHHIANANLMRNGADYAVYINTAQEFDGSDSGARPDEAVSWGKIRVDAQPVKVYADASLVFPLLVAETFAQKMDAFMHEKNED
Chain of UniProt Q58WW2 (Q58WW2 whole entry, looked up): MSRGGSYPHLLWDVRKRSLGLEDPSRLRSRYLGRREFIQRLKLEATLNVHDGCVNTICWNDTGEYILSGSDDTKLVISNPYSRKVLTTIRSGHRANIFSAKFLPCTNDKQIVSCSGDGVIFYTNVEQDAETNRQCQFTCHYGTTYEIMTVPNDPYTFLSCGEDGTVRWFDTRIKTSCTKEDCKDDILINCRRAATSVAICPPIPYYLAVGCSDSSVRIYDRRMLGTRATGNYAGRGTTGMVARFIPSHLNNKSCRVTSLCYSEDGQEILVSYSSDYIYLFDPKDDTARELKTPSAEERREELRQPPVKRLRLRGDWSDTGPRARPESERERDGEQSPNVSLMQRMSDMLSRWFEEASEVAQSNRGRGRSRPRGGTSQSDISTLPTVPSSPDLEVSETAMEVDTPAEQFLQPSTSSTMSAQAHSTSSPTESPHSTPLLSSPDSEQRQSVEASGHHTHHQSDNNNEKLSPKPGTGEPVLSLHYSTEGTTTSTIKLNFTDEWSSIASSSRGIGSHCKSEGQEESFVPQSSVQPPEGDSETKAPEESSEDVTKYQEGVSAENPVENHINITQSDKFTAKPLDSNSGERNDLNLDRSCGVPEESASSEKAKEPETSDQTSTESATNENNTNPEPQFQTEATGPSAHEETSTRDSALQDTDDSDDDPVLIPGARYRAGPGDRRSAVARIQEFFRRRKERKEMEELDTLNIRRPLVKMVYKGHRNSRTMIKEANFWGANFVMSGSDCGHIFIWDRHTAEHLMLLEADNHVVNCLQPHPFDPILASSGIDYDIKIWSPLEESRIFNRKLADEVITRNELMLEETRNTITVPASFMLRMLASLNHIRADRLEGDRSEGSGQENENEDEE
Chain of UniProt Q96GE9 (Q96GE9 whole entry, looked up): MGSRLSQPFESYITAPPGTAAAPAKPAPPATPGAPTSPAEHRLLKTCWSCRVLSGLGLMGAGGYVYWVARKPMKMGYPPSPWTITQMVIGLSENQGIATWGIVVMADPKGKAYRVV
Chain of UniProt Q15075 (Q15075 whole entry, looked up): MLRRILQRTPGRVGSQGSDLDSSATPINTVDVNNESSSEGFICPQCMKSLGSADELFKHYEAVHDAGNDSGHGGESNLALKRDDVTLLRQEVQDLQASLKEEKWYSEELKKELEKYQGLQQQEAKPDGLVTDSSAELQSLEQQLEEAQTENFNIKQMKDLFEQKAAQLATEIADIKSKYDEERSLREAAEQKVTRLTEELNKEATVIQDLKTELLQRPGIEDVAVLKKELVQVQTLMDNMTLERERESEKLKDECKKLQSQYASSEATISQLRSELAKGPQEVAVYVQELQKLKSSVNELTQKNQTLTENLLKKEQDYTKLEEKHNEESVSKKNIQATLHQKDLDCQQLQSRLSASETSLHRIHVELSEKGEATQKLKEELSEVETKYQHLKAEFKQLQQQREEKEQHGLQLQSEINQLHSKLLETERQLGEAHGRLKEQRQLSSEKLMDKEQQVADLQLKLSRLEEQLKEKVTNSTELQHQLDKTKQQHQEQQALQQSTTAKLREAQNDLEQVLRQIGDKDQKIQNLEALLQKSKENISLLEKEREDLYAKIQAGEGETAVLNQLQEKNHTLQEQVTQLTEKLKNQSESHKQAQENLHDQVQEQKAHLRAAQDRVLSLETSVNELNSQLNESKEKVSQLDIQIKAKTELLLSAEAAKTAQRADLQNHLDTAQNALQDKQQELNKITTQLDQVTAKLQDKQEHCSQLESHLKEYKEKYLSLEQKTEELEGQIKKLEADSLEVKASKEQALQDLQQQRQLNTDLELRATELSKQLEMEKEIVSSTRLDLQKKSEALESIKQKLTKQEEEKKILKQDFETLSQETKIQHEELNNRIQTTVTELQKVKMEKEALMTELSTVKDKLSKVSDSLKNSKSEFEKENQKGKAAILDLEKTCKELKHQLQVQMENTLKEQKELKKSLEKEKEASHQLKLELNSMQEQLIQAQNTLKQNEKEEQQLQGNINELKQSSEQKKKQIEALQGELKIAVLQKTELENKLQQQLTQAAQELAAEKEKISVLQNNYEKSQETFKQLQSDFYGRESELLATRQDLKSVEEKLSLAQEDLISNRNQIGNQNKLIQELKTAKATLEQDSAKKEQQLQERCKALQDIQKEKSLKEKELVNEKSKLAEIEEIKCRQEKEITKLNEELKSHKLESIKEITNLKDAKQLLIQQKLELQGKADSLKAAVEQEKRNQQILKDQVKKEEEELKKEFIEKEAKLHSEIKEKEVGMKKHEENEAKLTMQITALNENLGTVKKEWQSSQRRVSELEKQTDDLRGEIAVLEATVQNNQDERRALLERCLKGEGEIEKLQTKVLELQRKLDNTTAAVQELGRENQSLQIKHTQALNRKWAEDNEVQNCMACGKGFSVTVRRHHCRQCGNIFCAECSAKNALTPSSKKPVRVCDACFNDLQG
Chain of UniProt Q9H773 (Q9H773 whole entry, looked up): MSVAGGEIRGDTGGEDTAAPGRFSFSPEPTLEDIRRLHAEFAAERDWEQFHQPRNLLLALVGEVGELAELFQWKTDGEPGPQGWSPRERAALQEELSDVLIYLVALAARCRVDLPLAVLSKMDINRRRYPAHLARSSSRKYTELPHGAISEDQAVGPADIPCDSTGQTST
Chain of UniProt Q9Y5Q0 (Q9Y5Q0 whole entry, looked up): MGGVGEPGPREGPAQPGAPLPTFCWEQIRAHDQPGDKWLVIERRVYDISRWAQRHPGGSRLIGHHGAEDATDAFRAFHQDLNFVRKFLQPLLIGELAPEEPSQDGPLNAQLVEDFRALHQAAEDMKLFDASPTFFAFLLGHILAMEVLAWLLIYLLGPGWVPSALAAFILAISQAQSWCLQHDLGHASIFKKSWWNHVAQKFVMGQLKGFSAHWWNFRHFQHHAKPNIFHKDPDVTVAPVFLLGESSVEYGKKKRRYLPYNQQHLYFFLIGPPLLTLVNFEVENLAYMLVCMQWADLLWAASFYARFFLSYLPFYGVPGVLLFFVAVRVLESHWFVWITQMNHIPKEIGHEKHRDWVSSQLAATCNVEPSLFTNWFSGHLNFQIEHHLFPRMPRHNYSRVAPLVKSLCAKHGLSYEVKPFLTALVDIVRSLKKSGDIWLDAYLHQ
Chain of UniProt Q86UK5 (Q86UK5 whole entry, looked up): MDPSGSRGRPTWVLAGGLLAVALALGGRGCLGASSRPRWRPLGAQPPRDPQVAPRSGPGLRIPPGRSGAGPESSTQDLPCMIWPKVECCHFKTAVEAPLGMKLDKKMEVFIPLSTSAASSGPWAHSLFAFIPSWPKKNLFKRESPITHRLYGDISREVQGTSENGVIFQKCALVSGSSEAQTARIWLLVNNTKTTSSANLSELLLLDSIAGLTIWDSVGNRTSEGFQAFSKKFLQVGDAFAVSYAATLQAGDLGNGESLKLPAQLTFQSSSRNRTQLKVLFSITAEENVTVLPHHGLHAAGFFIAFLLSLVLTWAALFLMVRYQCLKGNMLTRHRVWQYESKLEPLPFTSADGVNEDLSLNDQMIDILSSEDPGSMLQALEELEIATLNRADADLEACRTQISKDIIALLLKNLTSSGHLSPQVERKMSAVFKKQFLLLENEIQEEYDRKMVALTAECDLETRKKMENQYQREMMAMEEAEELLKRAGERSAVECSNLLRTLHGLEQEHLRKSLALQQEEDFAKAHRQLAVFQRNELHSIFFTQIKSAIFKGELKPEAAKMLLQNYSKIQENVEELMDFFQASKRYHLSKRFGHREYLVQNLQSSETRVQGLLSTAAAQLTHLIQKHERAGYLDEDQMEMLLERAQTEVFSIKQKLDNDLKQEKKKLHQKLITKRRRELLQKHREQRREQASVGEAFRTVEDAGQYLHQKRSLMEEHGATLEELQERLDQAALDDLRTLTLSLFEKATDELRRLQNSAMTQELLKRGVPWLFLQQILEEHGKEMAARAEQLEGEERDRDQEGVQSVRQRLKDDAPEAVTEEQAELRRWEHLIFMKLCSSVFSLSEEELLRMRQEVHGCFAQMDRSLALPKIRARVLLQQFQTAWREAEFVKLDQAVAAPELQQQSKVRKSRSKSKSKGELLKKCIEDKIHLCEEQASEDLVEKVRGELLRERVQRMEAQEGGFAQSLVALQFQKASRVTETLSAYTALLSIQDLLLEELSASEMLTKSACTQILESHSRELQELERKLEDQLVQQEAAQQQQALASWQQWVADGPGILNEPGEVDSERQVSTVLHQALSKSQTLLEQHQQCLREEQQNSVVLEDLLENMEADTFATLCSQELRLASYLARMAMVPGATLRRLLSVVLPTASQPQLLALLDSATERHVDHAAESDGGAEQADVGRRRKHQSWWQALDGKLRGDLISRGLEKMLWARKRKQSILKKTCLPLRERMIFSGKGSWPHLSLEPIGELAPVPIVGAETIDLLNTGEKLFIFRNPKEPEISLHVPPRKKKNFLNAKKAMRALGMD
Chain of UniProt P23919 (P23919 whole entry, looked up): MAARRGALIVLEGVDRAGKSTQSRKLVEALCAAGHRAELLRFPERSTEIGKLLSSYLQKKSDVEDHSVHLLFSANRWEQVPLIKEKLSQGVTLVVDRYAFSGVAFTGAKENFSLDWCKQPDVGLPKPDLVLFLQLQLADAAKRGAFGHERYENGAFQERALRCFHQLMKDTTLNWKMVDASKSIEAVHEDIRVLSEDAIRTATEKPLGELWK
Chain of UniProt Q8N8J7 (Q8N8J7 whole entry, looked up): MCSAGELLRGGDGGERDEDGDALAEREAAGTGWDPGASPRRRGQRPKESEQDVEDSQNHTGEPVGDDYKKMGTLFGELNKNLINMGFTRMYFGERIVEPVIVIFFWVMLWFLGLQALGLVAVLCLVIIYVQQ

| Target | log2 fold change (saracatinib) | log2 fold change (sotrastaurin) | log2 fold change (alvocidib) | log2 fold change (Tubastatin A) | log2 fold change [1] | log2 fold change (defactinib) | log2 fold change (rucaparib) | log2 fold change [2] | log2 fold change (encorafenib) | log2 fold change [3] |
| --- | --- | --- | --- | --- | --- | --- | --- | --- | --- | --- |
| ECPAS (UniProt Q5VYK3) | -0.055 | -0.124 | -0.033 | 0.038 | 0.012 | -0.06 | 0.09 | 0.027 | 0.122 | -0.045 |
| CUX1 isoform 2 (UniProt Q13948) | -0.065 | -0.012 | -0.07 | 0.006 | 0.03 | -0.049 | 0.061 | 0.048 | 0.056 | -0.062 |
| DHCR24 (UniProt Q15392) | 0.761 | 0.567 | 0.002 | 0.338 | -0.094 | -0.017 | 0.561 | 0.117 | 0.001 | 0.01 |
| DTWD1 (UniProt Q8N5C7) | 0.007 | -0.02 | -0.122 | -0.014 | 0.007 | -0.03 | 0.011 | 0.152 | 0.051 | -0.143 |
| DCTPP1 (UniProt Q9H773) | 0.012 | 0.031 | -0.033 | 0.031 | -0.075 | -0.008 | -0.011 | -0.022 | -0.072 | 0.002 |
| DTYMK (UniProt P23919) | -0.02 | 0.06 | 0 | -0.022 | -0.062 | 0.004 | -0.044 | 0.003 | 0.005 | 0.013 |
| EXOC4 (UniProt Q96A65) | -0.013 | -0.224 | -0.131 | 0.058 | -0.04 | -0.049 | 0.183 | 0.015 | 0.14 | 0.01 |
| CUTA isoform 2 (UniProt O60888) | 0.202 | 0.097 | -0.158 | 0.049 | 0.003 | -0.027 | -0.035 | 0.034 | -0.002 | 0.122 |
| DBNL isoform 3 (UniProt Q9UJU6) | 0.04 | -0.014 | -0.07 | 0.009 | 0.01 | -0.106 | -0.1 | -0.05 | 0.061 | -0.004 |
| EIF2S3 (UniProt P41091) | -0.016 | 0 | 0.057 | -0.006 | -0.02 | 0.114 | 0.124 | 0.033 | 0.04 | -0.002 |
| DDX39A (UniProt O00148) | 0.018 | -0.149 | -0.061 | 0.007 | -0.143 | -0.213 | 0.111 | -0.041 | -0.016 | -0.032 |
| FAM241A (UniProt Q8N8J7) | -0.012 | -0.632 (active) | -0.046 | -0.035 | 0.042 | 0.013 | 0.006 | -0.003 | -0.009 | 0.03 |
| DMAC1 (UniProt Q96GE9) | -0.509 (active) | 0 | -0.003 | 0.031 | -0.077 | -0.048 | -0.124 | 0.005 | -0.105 | -0.019 |
| DNAJB12 (UniProt Q9NXW2) | 0.022 | 0.068 | -0.006 | -0.006 | 0.024 | -0.03 | 0.079 | -0.011 | -0.018 | -0.021 |
| EVC2 (UniProt Q86UK5) | -0.151 | 0.067 | 0.031 | -0.033 | -0.035 | -0.065 | 0.065 | 0.035 | 0.002 | 0.073 |
| DYRK1A isoform 2 (UniProt Q13627) | -0.046 | 0.022 | -0.135 | 0.058 | -0.264 (active) | 0.03 | 0.036 | 0.029 | 0.014 | -0.021 |
| EEF1AKNMT (UniProt Q8N6R0) | -0.063 | -0.174 | -0.039 | -0.004 | 0.063 | -0.068 | 0.115 | 0.059 | 0.095 | -0.182 |
| EPHX2 (UniProt P34913) | -0.009 | 0.172 | -0.023 | 0.003 | -0.022 | -0.002 | 0.002 | 0.216 | 0.003 | -0.011 |
| DHPS (UniProt P49366) | 0.087 | 0.043 | -0.013 | 0.005 | -0.026 | -0.027 | -0.018 | -0.053 | -0.012 | -0.011 |
| DCAF6 isoform 3 (UniProt Q58WW2) | 0.093 | 0.001 | 0.001 | -0.05 | -0.027 | -0.012 | -0.028 | -0.051 | 0 | 0.034 |
| EEF1D isoform 2 (UniProt P29692) | -0.04 | -0.03 | 0 | 0.001 | 0.107 | -0.011 | 0.053 | 0.017 | 0.078 | -0.013 |
| DDX5 (UniProt P17844) | -0.055 | -0.206 | -0.07 | 0.041 | 0.025 | -0.206 | -0.075 | -0.021 | 0.14 | -0.085 |
| DHRS13 (UniProt Q6UX07) | -0.03 | -0.17 | -0.139 | 0.105 | 0.024 | -0.032 | 0.188 | 0.174 | 0.021 | -0.114 |
| EXOC7 (UniProt Q9UPT5) | 0.024 | -0.218 | -0.039 | 0.029 | -0.04 | -0.06 | -0.01 | -0.077 | 0.006 | -0.047 |
| EEA1 (UniProt Q15075) | 0.07 | 0.013 | 0.013 | -0.014 | -0.014 | -0.033 | -0.035 | -0.026 | -0.047 | 0.007 |
| DNM2 (UniProt P50570) | -0.028 | 0.043 | -0.074 | 0 | -0.027 | -0.02 | 0.035 | 0.029 | 0.009 | -0.03 |
| FADS3 (UniProt Q9Y5Q0) | 0.035 | 0.037 | -0.051 | -0.061 | 0.026 | 0.048 | 0.024 | -0.079 | 0.02 | 0.026 |
| DIAPH1 (UniProt O60610) | -0.104 | -0.276 | 0.132 | 0.086 | 0.044 | -0.039 | 0.219 | 0.125 | 0.215 | -0.12 |
| DNAJC7 (UniProt Q99615) | 0.001 | -0.05 | -0.069 | 0.002 | 0.034 | -0.072 | -0.016 | 0.056 | 0.045 | -0.003 |
| CYFIP1 (UniProt Q7L576) | -0.023 | -0.026 | -0.038 | 0.006 | -0.001 | -0.049 | 0.025 | 0 | -0.005 | -0.013 |
